# PubChem BioAssay
# Active and inactive are the calls of the source.
# Key:
# [1] = optical density shifts of acrAB sulA E. coli – strain DRC41, OD650, 48 h, E. coli filamentation inducer project, primary screen (AID 1152); settings: higher = more signal, called active from +8 up or from −8 down;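 further: E. coli MC1000 strain DRC41 lacking acrAB efflux pump and sulA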
# [2] = probe aLefty1 binding on compound microarray – biochemical, small-molecule microarray, 635/667 nm fluorescence, primary screen (AID 1153); settings: higher = more signal;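 further: score merges spot fluorescence with signal-to-noise ratio from the scanned slide images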
# [3] = plasmodial surface anion channel blockers, osmotic lysis – cell-based, P. falciparum Indochina, OD700, 1 h, primary screen (AID 1154); settings: P. falciparum Indochina infected RBC osmotic lysis, higher = more signal, called active from +8 up or from −8 down
# [4] = plasmodial surface anion channel blockers, osmotic lysis – cell-based, P. falciparum Indochina, OD700, 2 h, primary screen (AID 1155);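 further: lysis reports solute entry through the parasite surface anion channel PSAC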; settings: P. falciparum Indochina infected erythrocytes, higher = more signal, called active from +8 up or from −8 down
# [5] = changes in parasitized red cell lysis, either direction – P. falciparum Indochina, OD700, 3 h, PSAC antagonist project, primary screen (AID 1156); settings: P. falciparum-infected erythrocytes, osmotic lysis, higher = more signal, called active from +8 up or from −8 down
# [6] = plasmodial surface anion channel blockers, osmotic lysis – cell-based, P. falciparum Indochina, OD700, 18 h, primary screen (AID 1157); settings: P. falciparum Indochina infected erythrocytes, osmotic lysis OD700, 18 h; higher = more signal, called active from +8 up or from −8 down
# [7] = S6 kinase pathway phospho-S6 level changes – cell-based, A549, cytoblot, luminescence, serum-stimulated, primary screen (AID 1158); settings: 5 h, higher = more signal;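 further: serum-stimulated A549 lung adenocarcinoma cells; signal is phosphorylated S6 detected by cytoblot immunostaining with HRP secondary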
# [8] = target: NADPH oxidase 2 (Homo sapiens) (UniProt P04839); experiment: compounds shifting NOX2 Amplex Red fluorescence – cell-based, HEK293-NOX2, PMA-stimulated, NOX inhibitor project, primary screen (AID 1159); settings: 45 min, higher = more signal, called active from +8 up or from −8 down; further: test concentration not given here
# [9] = target: NADPH oxidase 4 (Homo sapiens) (UniProt Q9NPH5); experiment: compounds shifting NOX4 Amplex Red fluorescence – cell-based, HEK293-NOX4, tetracycline-induced, NOX inhibitor project, primary screen (AID 1160); settings: HEK293-NOX4, Amplex Red H2O2 fluorescence, 45 min; higher = more signal, called active from +8 up or from −8 down
# [10] = target: NADPH oxidase 5 (Homo sapiens) (UniProt Q96PH1); experiment: compounds shifting NOX5 Amplex Red fluorescence – cell-based, HEK293-NOX5, NOX inhibitor project, primary screen (AID 1161); settings: HEK293-NOX5, ionomycin, 45 min, higher = more signal
# [11] = compound effects on lung adenocarcinoma cell viability – A549, calcein-AM fluorescence, 48 h, basal, profiling panel (AID 1162); settings: higher = more signal; further: test concentration not given here
# [12] = compound effects on differentiated 3T3-L1 adipocyte viability – cell-based, 3T3-L1 adipocytes, calcein-AM fluorescence, 48 h, basal, profiling panel (AID 1163); settings: 3T3-L1 adipocytes viability, higher = more signal; further: test concentration not given here
# [13] = compound effects on hepatocellular carcinoma cell viability – HepG2, calcein-AM fluorescence, 48 h, basal, profiling panel (AID 1164); settings: higher = more signal; further: test concentration not given here
# [14] = compound effects on multiple myeloma cell viability – MM1S, calcein-AM fluorescence, 48 h, basal, profiling panel (AID 1165); settings: higher = more signal;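 further: viability of MM1S multiple myeloma cells under basal unstimulated conditions; test concentration not given here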
# [15] = calcein-AM signal in unstimulated myeloma cells – cell-based, calcein-AM fluorescence, 48 h, PK04 Diversity Set, profiling panel (AID 1166); settings: RPMI8226 myeloma viability, higher = more signal;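 further: cells grown under basal conditions without added stimulus; test concentration not given here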
# [16] = JC-1 mitochondrial signal, unstimulated HepG2 cells – cell-based, JC-1 fluorescence, 24 h, 100 nL compound, profiling panel (AID 1167); settings: HepG2 mitochondrial potential, higher = more signal; further: test concentration not given here
# [17] = JC-1 mitochondrial signal, unstimulated adipocytes – cell-based, JC-1 fluorescence, 3T3-L1 adipocytes, 24 h, 100 nL compound, profiling panel (AID 1168); settings: JC-1 mitochondrial fluorescence, higher = more signal, called active from +8 up or from −8 down; further: test concentration not given here
# [18] = JC-1 mitochondrial signal, unstimulated myeloma cells – cell-based, JC-1 fluorescence, RPMI8226, 24 h, 100 nL compound, profiling panel (AID 1169); settings: JC-1 mitochondrial potential fluorescence, higher = more signal; further: test concentration not given here
# [19] = JC-1 mitochondrial signal, unstimulated MM1S myeloma – cell-based, JC-1 fluorescence, 24 h, 100 nL compound, profiling panel (AID 1170); settings: MM1S mitochondrial potential, higher = more signal; further: test concentration not given here
# [20] = resazurin metabolic signal in A549 cells – cell-based, resazurin fluorescence, 24 h, PK04 Diversity Set, profiling panel (AID 1171); settings: A549 viability, higher = more signal, called active from +8 up or from −8 down; further: test concentration not given here
# NADPH oxidase 2 (Homo sapiens), sequence (P04839 whole entry, looked up): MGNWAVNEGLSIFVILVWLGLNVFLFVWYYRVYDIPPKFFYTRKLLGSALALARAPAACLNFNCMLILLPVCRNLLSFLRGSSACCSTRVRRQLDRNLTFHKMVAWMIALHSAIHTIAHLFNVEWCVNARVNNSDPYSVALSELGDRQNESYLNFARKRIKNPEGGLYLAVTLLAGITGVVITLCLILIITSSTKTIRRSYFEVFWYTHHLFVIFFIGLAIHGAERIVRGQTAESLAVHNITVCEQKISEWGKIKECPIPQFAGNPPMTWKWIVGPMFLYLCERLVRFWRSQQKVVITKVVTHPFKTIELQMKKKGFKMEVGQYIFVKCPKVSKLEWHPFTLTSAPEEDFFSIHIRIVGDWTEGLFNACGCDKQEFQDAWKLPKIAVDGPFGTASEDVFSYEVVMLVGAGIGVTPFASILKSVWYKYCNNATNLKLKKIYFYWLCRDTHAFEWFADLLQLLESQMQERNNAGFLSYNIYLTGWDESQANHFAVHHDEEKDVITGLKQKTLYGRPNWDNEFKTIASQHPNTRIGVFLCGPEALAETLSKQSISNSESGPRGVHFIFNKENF
# NADPH oxidase 4 (Homo sapiens), sequence (Q9NPH5 whole entry, looked up): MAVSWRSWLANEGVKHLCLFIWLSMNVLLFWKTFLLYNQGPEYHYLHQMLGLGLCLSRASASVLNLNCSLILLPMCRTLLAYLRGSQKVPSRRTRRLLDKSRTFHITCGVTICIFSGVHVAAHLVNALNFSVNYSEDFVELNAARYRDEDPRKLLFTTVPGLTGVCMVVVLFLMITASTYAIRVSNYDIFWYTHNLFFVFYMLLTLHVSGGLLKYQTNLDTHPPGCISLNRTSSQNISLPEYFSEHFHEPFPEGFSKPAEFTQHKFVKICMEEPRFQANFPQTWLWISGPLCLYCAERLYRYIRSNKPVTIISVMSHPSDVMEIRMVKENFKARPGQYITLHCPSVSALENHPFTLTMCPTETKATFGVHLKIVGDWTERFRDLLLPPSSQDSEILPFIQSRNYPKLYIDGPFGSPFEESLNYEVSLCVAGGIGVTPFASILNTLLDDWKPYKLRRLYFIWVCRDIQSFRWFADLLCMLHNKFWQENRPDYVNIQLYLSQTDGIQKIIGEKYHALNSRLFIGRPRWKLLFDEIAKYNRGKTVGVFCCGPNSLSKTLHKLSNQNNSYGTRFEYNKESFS
# NADPH oxidase 5 (Homo sapiens), sequence (Q96PH1 whole entry, looked up): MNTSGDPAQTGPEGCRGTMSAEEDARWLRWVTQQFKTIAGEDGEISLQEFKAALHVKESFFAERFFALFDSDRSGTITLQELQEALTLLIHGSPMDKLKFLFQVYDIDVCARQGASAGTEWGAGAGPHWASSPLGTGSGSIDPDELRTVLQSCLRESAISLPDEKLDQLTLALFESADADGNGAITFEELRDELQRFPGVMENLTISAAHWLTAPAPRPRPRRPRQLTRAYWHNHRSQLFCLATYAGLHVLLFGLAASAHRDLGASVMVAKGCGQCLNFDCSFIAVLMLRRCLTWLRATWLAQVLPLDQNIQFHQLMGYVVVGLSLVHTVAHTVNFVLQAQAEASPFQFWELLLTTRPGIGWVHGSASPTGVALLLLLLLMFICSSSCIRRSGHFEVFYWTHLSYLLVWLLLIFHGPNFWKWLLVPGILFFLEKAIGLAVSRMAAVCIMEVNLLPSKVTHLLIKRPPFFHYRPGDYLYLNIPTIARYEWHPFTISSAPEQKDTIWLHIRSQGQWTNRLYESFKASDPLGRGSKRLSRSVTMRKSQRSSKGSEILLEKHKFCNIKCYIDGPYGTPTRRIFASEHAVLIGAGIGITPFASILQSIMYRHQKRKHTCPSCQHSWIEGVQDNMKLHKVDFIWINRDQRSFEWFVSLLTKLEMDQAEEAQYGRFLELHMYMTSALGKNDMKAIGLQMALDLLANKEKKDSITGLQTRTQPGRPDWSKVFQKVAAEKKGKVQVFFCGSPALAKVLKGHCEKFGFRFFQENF
SMILES,z-score [1],composite z-score [2],z-score [3],z-score [4],z-score [5],z-score [6],z-score [7],z-score [8],z-score [9],z-score [10],z-score [11],z-score [12],z-score [13],z-score [14],z-score [15],z-score [16],z-score [17],z-score [18],z-score [19],z-score [20]
COC(=O)[C@@]1(Cc2ccccc2CN=[N+]=[N-])N=C(c2ccc(OCCCO)cc2)O[C@H]1c1ccccc1,-0.571 (inactive),0.105,23.6 (active),19.8 (active),0.882 (inactive),3.64 (inactive),0.216,-2.19 (inactive),-0.348 (inactive),-2.48,-2.84,0.658,-4.68,-3.57,-4.03,-2.06,0.315 (inactive),-1.01,-2.53,-2.6 (inactive)
O=C1O[C@H](c2ccccc2)[C@H](c2ccccc2)N2[C@H]1[C@@H](C(=O)Nc1nc3ccccc3s1)[C@]1(C(=O)Nc3ccc(C#CC4=CCCCC4)cc31)[C@H]2c1ccc(O)cc1,2.68 (inactive),0.122,-0.559 (inactive),-0.0042 (inactive),-0.715 (inactive),0.193 (inactive),1.26,0.878 (inactive),0.214 (inactive),0.191,0.397,-0.197,0.992,-1.01,-2.01,-2.82,-0.216 (inactive),-0.886,-0.991,0.229 (inactive)
CC(C)CNC(=O)[C@@]1(C)c2ccccc2C(=O)N(Cc2cc(C(F)(F)F)cc(C(F)(F)F)c2)[C@H]1c1ccc(CO)cc1,0.516 (inactive),-0.101,7.12 (inactive),1.13 (inactive),2.06 (inactive),0.428 (inactive),-0.404,-0.766 (inactive),0.596 (inactive),0.821,0.18,-0.698,1.2,-0.236,0.208,2.16,0.103 (inactive),0.465,-0.939,-0.428 (inactive)
CC(C)C(=C=CC[C@@H](O)c1cccc(OCCO)c1)C[C@@H](O)c1ccccn1,0.599 (inactive),0.0502,8.55 (active),0.809 (inactive),0.489 (inactive),0.527 (inactive),0.0722,-1.37 (inactive),-0.666 (inactive),-1.45,-0.171,-0.142,-0.295,-0.0369,0.128,-0.0286,-0.425 (inactive),-0.387,-0.753,1.22 (inactive)
CCCCC(=C=CC[C@H](O)c1ccc(OCCO)cc1)C[C@H](O)COCc1ccccc1,-0.088 (inactive),-0.235,18.2 (active),3.18 (inactive),0.871 (inactive),1.02 (inactive),-0.881,-0.751 (inactive),-0.446 (inactive),-2.05,0.218,0.516,0.528,-3.3,-0.565,-0.399,-0.379 (inactive),-0.0821,-0.244,0.449 (inactive)
[N-]=[N+]=NCc1ccccc1C[C@@]1(C(=O)N2CCCCC2)N=C(c2ccc(OCCCO)cc2)O[C@@H]1c1ccccc1CN=[N+]=[N-],0.464 (inactive),0.254,27.5 (active),19.6 (active),3.4 (inactive),2.31 (inactive),-0.276,-1.29 (inactive),-0.467 (inactive),-0.859,-0.683,-0.819,0.036,-1.39,-3.57,-0.357,-0.639 (inactive),-1.17,-1.64,0.742 (inactive)
CC(C)[C@H]1NC(=O)[C@@]23C(=O)N[C@@H](Cc4ccccc4)C2[C@H](C)[C@@]2(C)O[C@H]2C3/C=C/CCC/C=C/CNC(=O)[C@H](Cc2ccccc2)NC1=O (stereo not given in full),-0.246 (inactive),0.0582,1.18 (inactive),0.581 (inactive),0.81 (inactive),0.182 (inactive),0.352,1.46 (inactive),0.525 (inactive),0.896,-0.315,0.532,0.304,-0.837,-1.6,1.18,-0.499 (inactive),-0.157,1.84,-1.25 (inactive)
COCCOC(=O)N1C(=O)[C@@]2(c3cc(C#CCC(C(=O)OC)C(=O)OC)ccc31)[C@H](C(=O)NC[C@H](O)c1ccccc1)[C@H]1C(=O)O[C@H](c3ccccc3)[C@H](c3ccccc3)N1[C@@H]2c1ccc(OCCO)cc1,0.0789 (inactive),-0.118,7.02 (inactive),2.02 (inactive),0.53 (inactive),1.12 (inactive),-0.273,1.41 (inactive),0.805 (inactive),0.938,-0.248,0.951,0.583,0.152,-1.87,-0.684,0.407 (inactive),-0.854,-0.724,-0.873 (inactive)
CCOC(=O)C=Cc1ccccc1O,-0.646 (inactive),0.135,19.4 (active),2.46 (inactive),0.784 (inactive),-1.43 (inactive),1.47,-4.38 (inactive),-2.24 (inactive),-4.65,-0.759,0.234,-0.944,0.226,-0.529,-0.503,-0.35 (inactive),-0.986,-1.64,0.0931 (inactive)
C=CCC(OC(C)=O)[C@@H]1[C@@H](N(Cc2ccc(-c3cccc(C(F)(F)F)c3)o2)C(=O)c2ccc(C)cc2)c2cc(OCCCO)ccc2N1C(=O)Cc1ccc(OC)cc1 (stereo not given in full),2.06 (inactive),0.0934,2.58 (inactive),0.0001 (inactive),0.636 (inactive),0.432 (inactive),0.194,-1.44 (inactive),0.641 (inactive),0.233,1.22,0.608,2.12,-0.155,0.002,3.98,0.557 (inactive),-0.245,-0.83,1.25 (inactive)
CC(=O)NCCCC[C@@H]1NC(=O)[C@H]2C[C@@H](C(=O)NCCCCCNC(=O)CS)[C@@H](c3cccc(OCCO)c3)N2C1=O,-0.486 (inactive),-0.0573,1.85 (inactive),0.461 (inactive),-0.369 (inactive),0.227 (inactive),0.0439,1.87 (inactive),0.825 (inactive),0.697,-0.227,-0.146,0.0877,0.0637,-0.433,1.09,-0.286 (inactive),-0.428,0.0573,-0.496 (inactive)
C=C[C@@H](C)[C@H](O)c1ccc(OCCO)cc1,0.227 (inactive),-0.193,1.79 (inactive),0.833 (inactive),0.485 (inactive),0.402 (inactive),-0.198,-0.613 (inactive),-0.311 (inactive),0.394,0.283,0.154,-0.0484,0.0554,-0.289,1.2,0.0591 (inactive),0.948,-0.612,-0.0272 (inactive)
COc1ccc([Si](C)(C)[C@@H]2[C@@H](CC(=O)N3Cc4ccccc4C[C@H]3CO)O[C@]3(C(=O)N(Cc4ccc(N5CCC5=O)cc4)c4ccccc43)[C@H]2C)cc1,0.238 (inactive),0.0253,5.02 (inactive),1.31 (inactive),0.538 (inactive),1.14 (inactive),0.0933,0.669 (inactive),0.841 (inactive),2.36,-0.167,0.233,0.437,-0.0069,-1.76,1.13,1.37 (inactive),-0.553,-0.502,-0.61 (inactive)
